Most compounds without a hit are left out; they make up all but 7.8% or so of the library.
HEK293 cAMP ctrl = raises cAMP in parental HEK293 cells, TSHR agonist counter-screen; parental HEK293 CNG cAMP sensor, membrane potential fluorescence; Potency, µM (doses to about 57.1 µM), without a hit: at the highest dose activation, most hits filed as activators; 2.5% of 73,000 active; AID 938; note: % of control where 0% means no effect; nearly all actives have a fitted effect of over 55% in size
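Counterscreen for endogenous-receptor signalling: CNG-channel HEK 293 cells report cAMP rise by membrane depolarization. After 60 min dye equilibration with 100 uM RO 20-1724, compounds incubated 30 min before bottom-read fluorescence at 590 nm.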
TSHR ag = agonists of human thyroid stimulating hormone receptor. HEK293-CNG-TSHR cells (CNG channel as cAMP sensor), membrane potential dye, cAMP. 0.48% of 73,000 active. P16473. Potency, µM (doses to about 57.1 µM), for inactives: top-dose activation, most hits filed as activators; active = well fitted activation curve with a large enough effect in the main read-out, with a control signal flat, not every such curve was filed as active; inconclusive = small, poorly fitted or top-dose-only effect, or a change in a side signal; inactive = no such curve, though single readings can be large or run the other way; % of control where 0% means no effect;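 note: the control signal comes from parental cells without the receptor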
Target sequence (P16473 whole entry, looked up): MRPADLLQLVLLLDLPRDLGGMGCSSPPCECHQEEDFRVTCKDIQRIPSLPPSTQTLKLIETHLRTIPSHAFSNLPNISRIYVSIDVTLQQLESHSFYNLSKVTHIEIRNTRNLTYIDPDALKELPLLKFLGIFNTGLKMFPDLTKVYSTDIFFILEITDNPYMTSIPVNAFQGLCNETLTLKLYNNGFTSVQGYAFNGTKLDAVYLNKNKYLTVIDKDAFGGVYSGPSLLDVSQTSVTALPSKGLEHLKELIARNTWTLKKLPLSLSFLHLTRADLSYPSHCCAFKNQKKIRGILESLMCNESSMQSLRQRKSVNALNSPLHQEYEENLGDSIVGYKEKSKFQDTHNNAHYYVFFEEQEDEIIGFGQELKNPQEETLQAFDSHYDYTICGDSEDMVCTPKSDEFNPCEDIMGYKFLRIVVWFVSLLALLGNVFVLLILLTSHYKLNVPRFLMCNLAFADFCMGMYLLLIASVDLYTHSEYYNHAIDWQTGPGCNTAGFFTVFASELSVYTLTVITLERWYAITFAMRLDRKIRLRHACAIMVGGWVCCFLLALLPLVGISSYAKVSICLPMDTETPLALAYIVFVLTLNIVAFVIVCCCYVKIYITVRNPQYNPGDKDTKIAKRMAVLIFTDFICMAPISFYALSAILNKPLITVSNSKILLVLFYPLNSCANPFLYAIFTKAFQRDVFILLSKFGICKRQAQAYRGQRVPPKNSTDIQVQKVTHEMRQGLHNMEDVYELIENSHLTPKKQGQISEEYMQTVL
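HEK 293 cells stably expressing TSHR and a cAMP-gated CNG channel; parental CNG-only cells as counterscreen. Cells preloaded 60 min with membrane potential dye plus 100 uM RO 20-1724, then compound 30 min; fluorescence read at 590 nm.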
Bst PK mod = pyruvate kinase (B. stearothermophilus) modulation. purified pyruvate kinase, luminescence ATP production; ribose 5-phosphate activator present at AC10. Potency, µM. 1.2% of 51,000 active; in the data active = potency below about 11 µM; inconclusive = mostly about 12 µM to 25 µM;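 the screen sought inhibitors and activators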;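 note: scaled between full activation by ribose 5 phosphate and full inhibition by luteolin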
Luciferase inh = firefly luciferase inhibition; P08659; purified firefly luciferase, luminescence, 8 min; Potency, µM (series often up to 57.1 µM), for the others: top-dose activity change, negative = inhibition, most hits filed as inhibitors; 2.2% of 72,000 active; note: % is set by controls: 0 for no effect and ±100 for the full control effect; nearly all actives have a fitted effect of over 40% in size
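Firefly luciferase (PKLight detection mix) with 10 uM ATP in pH 7.2 imidazole buffer (KCl, MgCl2, Tween 20, BSA). Compounds tested across a concentration series (qHTS). Luminescence read after 8 min at ambient temperature.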
15-hLO inh = 15-hLO (ALOX15) enzyme inhibition | P16050 | purified 15hLO-1, xylenol orange hydroperoxide absorbance | Potency, µM (highest dose often 57.1 µM), for the others: top-dose activity change, negative = inhibition, actives largely listed as inhibitors | 1.4% of 74,000 active | AID 887; note: % is set by controls: 0 for no effect and ±100 for the full control effect; nearly all actives have a fitted effect of over 55% in size
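Quantitative HTS in 25 mM Hepes pH 7.5 containing 0.01% Triton X-100: human 15hLO-1 at 40 nM, arachidonic acid at 50 uM, 6 min turnover. Product quantified via ferrous oxidation/xylenol orange, 573:405 nm absorbance ratio.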
Tau fil binding = binds recombinant human tau filaments | 2% of 71,000 active | P10636 | Potency, µM (series often up to 57.1 µM), for the others: at the highest dose activity change, negative = inhibition | recombinant tau filaments, thioflavin S fluorescence, 15 h; filaments grown with octadecylsulfate alongside compound | AID 596;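 note: % is set by controls: 0 for no effect and ±100 for the full control effect; actives lower thioflavin S fluorescence by blocking filaments or displacing dye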
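Tau 2 uM in ThS buffer dispensed; compound added; 60 uM ODS added (finals 1 uM tau, 30 uM ODS); 15 h 37 C; fluor ex450/em510.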
* marks the source's active call; other numbers are inactive results; [ ] = dose if it differs, or a comment. Unless noted, calls come from the whole dose curve; as a rule, active = well fitted curve in the direction sought with a large enough effect; inconclusive = small, poorly fitted or top-dose-only effect, or another doubt; inactive = no such curve, though single readings can be large; an effect the other way counts as inactive or inconclusive. Potency is the fitted concentration of half-maximal effect.

COc1ccc(NC(=O)CN2C(=O)CC(C)(C)S(=O)(=O)c3ccccc32)cc1 was read as HEK293 cAMP ctrl 4%, TSHR ag -2%, Luciferase inh -4%, 15-hLO inh 3% and Tau fil binding -7%.
Screening O=C(O)c1cc(NCc2ccccc2C(F)(F)F)ccc1N1CCOCC1 returned HEK293 cAMP ctrl 4%, TSHR ag 12%, Bst PK mod >57, Luciferase inh 0%, 15-hLO inh 16% and Tau fil binding -3%.
For COCCn1c(COc2ccc(C)cc2)nc2ccccc21 the results were HEK293 cAMP ctrl inconclusive, TSHR ag inconclusive, Bst PK mod inactive, Luciferase inh 13µM*, 15-hLO inh 6% and Tau fil binding -9%.
CC(C)CO/N=C1/C[C@@H](O)[C@@H](O)[C@@H]2[C@@H]3C(=O)N(Cc4ccc5c(c4)OCO5)C(=O)[C@H]3CC[C@H]12 was read as HEK293 cAMP ctrl -4%[11.4 µM], TSHR ag 0%[11.4 µM], Luciferase inh 0%[11.4 µM] and 15-hLO inh 1%[11.4 µM].
For COc1ccc2nc3sc(C(=O)NCc4cccs4)c(N)c3cc2c1 the results were HEK293 cAMP ctrl -3%, TSHR ag -6%, Bst PK mod inactive, Luciferase inh -6%, 15-hLO inh 20µM* and Tau fil binding inconclusive.
COc1ccc(-c2noc(-c3ccccc3Cl)n2)cc1OC was read as HEK293 cAMP ctrl inconclusive, TSHR ag inconclusive, Bst PK mod inactive, Luciferase inh 16µM*, 15-hLO inh -2% and Tau fil binding 137%.
O=C1CC(Nc2ccc(N3CCOCC3)cc2)C(=O)N1c1ccccc1F (stereo not drawn) was read as HEK293 cAMP ctrl 5%, TSHR ag -2%, Luciferase inh 1%, 15-hLO inh 20µM* and Tau fil binding -12%.
Nc1nc(-c2ccccc2)cc(N2CCCCC2)n1 was read as HEK293 cAMP ctrl inconclusive, TSHR ag inconclusive, Luciferase inh 1%, 15-hLO inh -20% and Tau fil binding 25µM*.
C=C(N(C)C)[C@]1(C)C[C@H]1[C@H](NC(=O)CNC(=O)OCc1ccccc1)c1ccccc1 was read as HEK293 cAMP ctrl 16µM*, TSHR ag inconclusive, 15-hLO inh 6% and Tau fil binding 0%.
`Cc1ncoc1C(=O)Nc1ccccc1C(N)=O` gave HEK293 cAMP ctrl 18%, TSHR ag 1%, Bst PK mod >57, Luciferase inh 0%, 15-hLO inh 8% and Tau fil binding -4%.
Screening Cc1cc(C(=O)CSc2nnc(-c3ccco3)o2)c(C)n1-c1ccc2c(c1)OCCO2 returned HEK293 cAMP ctrl 16µM*, TSHR ag inconclusive, Bst PK mod >57, Luciferase inh 0%, 15-hLO inh -25% and Tau fil binding inconclusive.
`COc1nc(Nc2cccc(C)c2)nc(N2CCCCC2)n1` gave HEK293 cAMP ctrl inconclusive, TSHR ag inconclusive, Bst PK mod >57, Luciferase inh 0%, 15-hLO inh 4µM* and Tau fil binding 7%.
Screening C=CC[C@@H]1C=C[C@@H](O/N=C\c2ccc(C(=O)N3[C@H](c4ccc(C)cc4)[C@@H](C)CC[C@H]3C(=O)OC)cc2)[C@@H](CO)O1 returned HEK293 cAMP ctrl 13%[11.4 µM], TSHR ag 10%[11.4 µM], Luciferase inh 1%[11.4 µM] and 15-hLO inh 1%[11.4 µM].
`COc1ccc(CC(=O)Nc2cccc(-c3nnc(-c4ccc(C)cc4)o3)c2)cc1OC` gave HEK293 cAMP ctrl 28%, Bst PK mod inactive, Luciferase inh 3.2µM*, 15-hLO inh -12% and Tau fil binding inactive.
O=C1C2C3C=CC(C2C(=O)N1CN1CCOCC1)C1C2C(=O)N(CN4CCOCC4)C(=O)C2C31 (stereo not drawn) was read as HEK293 cAMP ctrl 12%[11.4 µM], TSHR ag 0%[11.4 µM], Luciferase inh 2%[11.4 µM], 15-hLO inh 17%[11.4 µM] and Tau fil binding -6%[11.4 µM].
Screening CCCCn1nnc(NC(=O)c2sc3cc(Cl)ccc3c2Cl)n1 returned HEK293 cAMP ctrl 25µM*, TSHR ag inconclusive, Luciferase inh 0%, 15-hLO inh inconclusive and Tau fil binding 98%.
Screening Cc1cc2oc(=O)cc(CN3CCC(C)CC3)c2cc1Cl returned HEK293 cAMP ctrl 25µM*, TSHR ag inconclusive, Bst PK mod >57, Luciferase inh 2%, 15-hLO inh -13% and Tau fil binding -8%.
For COc1cccc2[nH]c(-c3ccccn3)nc12 the results were HEK293 cAMP ctrl 13%[11.4 µM], TSHR ag -8%[11.4 µM], Luciferase inh 3.2µM*, 15-hLO inh 59%[11.4 µM] and Tau fil binding 5%[11.4 µM].
O=C(c1cccn2c(=O)c3cc(Br)ccc3nc12)N1CCN(c2ccccn2)CC1 was read as HEK293 cAMP ctrl 11%, TSHR ag 4%, Bst PK mod >57, Luciferase inh 1%, 15-hLO inh -12% and Tau fil binding 12%.
Clc1ccc(Sc2oc(/C=N/n3cnnc3)cc2Br)cc1 was read as HEK293 cAMP ctrl -6%[11.4 µM], TSHR ag 26%[11.4 µM], Luciferase inh 0%, 15-hLO inh -14%[11.4 µM] and Tau fil binding 5µM*.
`O=C(Nc1sc2c(c1C(=O)NC1CCCCC1)CCC2)c1ccco1` gave HEK293 cAMP ctrl 24%, TSHR ag 16µM*, Bst PK mod >57, Luciferase inh -1%, 15-hLO inh -12% and Tau fil binding 46%.
For CCN1C(=O)[C@H]2[C@H]3[C@H](O)[C@H](O)C/C(=N/OC/C=C(\C)CCC=C(C)C)[C@H]3CC[C@@H]2C1=O the results were HEK293 cAMP ctrl 7%[11.4 µM], TSHR ag 10%[11.4 µM], Luciferase inh 1%[11.4 µM] and 15-hLO inh -12%[11.4 µM].
Screening CCC(C)c1ccc2oc(-c3ccc(NC(=O)c4ncn[nH]4)cc3)nc2c1 (stereo not drawn) returned HEK293 cAMP ctrl -4%, TSHR ag -5%, Bst PK mod >57, Luciferase inh inconclusive, 15-hLO inh 12% and Tau fil binding 442%.
`COCCN(CCOC)c1nc(C)nc2c1nc(-c1ccccc1)n2CCN1CCCC1` gave HEK293 cAMP ctrl -48%, TSHR ag inconclusive, 15-hLO inh 3% and Tau fil binding 13%.
For O=C(Nc1ccc(-c2cn3ccsc3n2)cc1)C1CC1 the results were HEK293 cAMP ctrl -6%, TSHR ag 2%, Bst PK mod 4.9*, Luciferase inh 6.3µM*, 15-hLO inh -5% and Tau fil binding -8%.
Screening ClC/C=C/CCl returned HEK293 cAMP ctrl 10%, TSHR ag -1%, 15-hLO inh -5% and Tau fil binding 2%.
For Cc1ccc(Cl)cc1N1CCN(C(c2ccc(C#N)cc2)c2nnnn2C2CCCC2)CC1 (stereo not drawn) the results were HEK293 cAMP ctrl 1.3µM*, TSHR ag inconclusive, Bst PK mod >57, Luciferase inh -1%, 15-hLO inh -3% and Tau fil binding 7%.
`COCCNC(=O)c1cc(-c2ccc3c(c2)OCO3)on1` gave HEK293 cAMP ctrl 3%, TSHR ag 1%, Luciferase inh 13µM*, 15-hLO inh -1% and Tau fil binding -3%.
`O=C(O)c1ccc(NS(=O)(=O)c2cccc3ccccc23)cc1` gave HEK293 cAMP ctrl inconclusive, TSHR ag inconclusive and 15-hLO inh 5%.
